# Test results reported in PubChem BioAssay.
# Calls of active or inactive are those of the source.
# What was measured:
# [1] = optical density shifts of acrAB sulA E. coli – strain DRC41, OD650, 48 h, E. coli filamentation inducer project, primary screen (AID 1152); conditions: higher = more signal, called active from +8 up or from −8 down;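 further: E. coli MC1000 strain DRC41 lacking acrAB efflux pump and sulA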
# [2] = probe aLefty1 binding on compound microarray – biochemical, small-molecule microarray, 635/667 nm fluorescence, primary screen (AID 1153); conditions: higher = more signal;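 further: score merges spot fluorescence with signal-to-noise ratio from the scanned slide images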
# [3] = plasmodial surface anion channel blockers, osmotic lysis – cell-based, P. falciparum Indochina, OD700, 1 h, primary screen (AID 1154); conditions: P. falciparum Indochina infected RBC osmotic lysis, higher = more signal, called active from +8 up or from −8 down
# [4] = plasmodial surface anion channel blockers, osmotic lysis – cell-based, P. falciparum Indochina, OD700, 2 h, primary screen (AID 1155);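 further: lysis reports solute entry through the parasite surface anion channel PSAC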; conditions: P. falciparum Indochina infected erythrocytes, higher = more signal, called active from +8 up or from −8 down
# [5] = changes in parasitized red cell lysis, either direction – P. falciparum Indochina, OD700, 3 h, PSAC antagonist project, primary screen (AID 1156); conditions: P. falciparum-infected erythrocytes, osmotic lysis, higher = more signal, called active from +8 up or from −8 down
# [6] = plasmodial surface anion channel blockers, osmotic lysis – cell-based, P. falciparum Indochina, OD700, 18 h, primary screen (AID 1157); conditions: P. falciparum Indochina infected erythrocytes, osmotic lysis OD700, 18 h; higher = more signal, called active from +8 up or from −8 down
# [7] = S6 kinase pathway phospho-S6 level changes – cell-based, A549, cytoblot, luminescence, serum-stimulated, primary screen (AID 1158); conditions: 5 h, higher = more signal;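 further: serum-stimulated A549 lung adenocarcinoma cells; signal is phosphorylated S6 detected by cytoblot immunostaining with HRP secondary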
# [8] = target: NADPH oxidase 2 (Homo sapiens) (UniProt P04839); assay: compounds shifting NOX2 Amplex Red fluorescence – cell-based, HEK293-NOX2, PMA-stimulated, NOX inhibitor project, primary screen (AID 1159); conditions: 45 min, higher = more signal, called active from +8 up or from −8 down; further: test concentration not given here
# Sequence of NADPH oxidase 2 (Homo sapiens) (P04839 whole entry, looked up): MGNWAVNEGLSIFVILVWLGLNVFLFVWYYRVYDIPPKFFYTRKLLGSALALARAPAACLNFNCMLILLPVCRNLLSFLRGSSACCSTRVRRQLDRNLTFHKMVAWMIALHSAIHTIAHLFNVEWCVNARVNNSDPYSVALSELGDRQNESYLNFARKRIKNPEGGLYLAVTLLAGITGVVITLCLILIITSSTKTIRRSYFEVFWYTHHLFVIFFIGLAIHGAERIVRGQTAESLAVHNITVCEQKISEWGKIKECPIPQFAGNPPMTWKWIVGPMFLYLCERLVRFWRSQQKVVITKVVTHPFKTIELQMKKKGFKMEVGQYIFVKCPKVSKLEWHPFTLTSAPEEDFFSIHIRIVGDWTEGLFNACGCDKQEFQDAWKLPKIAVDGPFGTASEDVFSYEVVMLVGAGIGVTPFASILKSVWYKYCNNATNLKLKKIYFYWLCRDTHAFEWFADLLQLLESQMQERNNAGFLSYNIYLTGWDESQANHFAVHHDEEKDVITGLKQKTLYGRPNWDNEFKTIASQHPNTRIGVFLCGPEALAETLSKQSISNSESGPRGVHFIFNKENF
# [9] = target: NADPH oxidase 4 (Homo sapiens) (UniProt Q9NPH5); assay: compounds shifting NOX4 Amplex Red fluorescence – cell-based, HEK293-NOX4, tetracycline-induced, NOX inhibitor project, primary screen (AID 1160); conditions: HEK293-NOX4, Amplex Red H2O2 fluorescence, 45 min; higher = more signal, called active from +8 up or from −8 down
# Sequence of NADPH oxidase 4 (Homo sapiens) (Q9NPH5 whole entry, looked up): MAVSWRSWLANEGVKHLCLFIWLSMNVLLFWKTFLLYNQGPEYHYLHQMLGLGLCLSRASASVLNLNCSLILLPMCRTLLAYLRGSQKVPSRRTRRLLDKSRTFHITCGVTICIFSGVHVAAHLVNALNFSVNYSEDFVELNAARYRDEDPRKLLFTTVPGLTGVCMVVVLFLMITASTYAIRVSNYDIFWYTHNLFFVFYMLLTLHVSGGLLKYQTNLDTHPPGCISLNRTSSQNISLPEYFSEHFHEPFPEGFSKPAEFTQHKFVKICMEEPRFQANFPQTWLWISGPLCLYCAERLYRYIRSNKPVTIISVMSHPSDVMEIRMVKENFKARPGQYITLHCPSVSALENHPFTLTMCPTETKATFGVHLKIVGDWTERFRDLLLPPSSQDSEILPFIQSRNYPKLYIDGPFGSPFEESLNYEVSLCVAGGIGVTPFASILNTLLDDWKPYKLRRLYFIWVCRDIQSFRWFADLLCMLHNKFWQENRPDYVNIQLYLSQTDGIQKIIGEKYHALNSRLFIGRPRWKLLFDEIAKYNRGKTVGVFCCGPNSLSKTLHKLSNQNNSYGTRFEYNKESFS
# [10] = target: NADPH oxidase 5 (Homo sapiens) (UniProt Q96PH1); assay: compounds shifting NOX5 Amplex Red fluorescence – cell-based, HEK293-NOX5, NOX inhibitor project, primary screen (AID 1161); conditions: HEK293-NOX5, ionomycin, 45 min, higher = more signal
# Sequence of NADPH oxidase 5 (Homo sapiens) (Q96PH1 whole entry, looked up): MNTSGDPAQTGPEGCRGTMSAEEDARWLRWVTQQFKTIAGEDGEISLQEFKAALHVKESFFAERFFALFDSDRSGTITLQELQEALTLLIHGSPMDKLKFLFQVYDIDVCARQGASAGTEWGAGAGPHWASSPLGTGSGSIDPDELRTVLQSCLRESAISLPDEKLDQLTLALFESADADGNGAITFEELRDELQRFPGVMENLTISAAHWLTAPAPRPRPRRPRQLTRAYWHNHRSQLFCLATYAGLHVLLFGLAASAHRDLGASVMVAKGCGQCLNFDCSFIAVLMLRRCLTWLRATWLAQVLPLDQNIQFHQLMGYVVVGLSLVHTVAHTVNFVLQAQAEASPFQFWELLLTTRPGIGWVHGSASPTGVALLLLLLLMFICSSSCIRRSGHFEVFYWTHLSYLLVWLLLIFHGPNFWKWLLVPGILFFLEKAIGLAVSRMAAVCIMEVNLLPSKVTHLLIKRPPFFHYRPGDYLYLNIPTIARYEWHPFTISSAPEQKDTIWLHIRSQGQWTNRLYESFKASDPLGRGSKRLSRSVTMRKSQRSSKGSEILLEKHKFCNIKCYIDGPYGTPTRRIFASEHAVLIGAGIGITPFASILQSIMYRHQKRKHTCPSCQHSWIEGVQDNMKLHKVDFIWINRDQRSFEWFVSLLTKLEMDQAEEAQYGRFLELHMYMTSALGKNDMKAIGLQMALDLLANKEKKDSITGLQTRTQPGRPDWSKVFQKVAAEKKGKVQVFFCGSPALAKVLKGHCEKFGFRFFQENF
Compound,z-score [1],composite z-score [2],z-score [3],z-score [4],z-score [5],z-score [6],z-score [7],z-score [8],z-score [9],z-score [10]
COc1cc2c(cc1O)C(C1CC1)N(Cc1cc3c(cc1Br)OCO3)CC2 (stereo not given),-1.46 (inactive),-0.263,9.09 (active),1.17 (inactive),0.838 (inactive),0.72 (inactive),-0.074,-6.19 (inactive),-3.97 (inactive),-4.81
COc1ccc(C(=O)Nc2ccc(CN3C(=O)[C@@]4(O[C@@H](CCO)[C@H]([Si](C)(C)c5ccc(OC)cc5)[C@H]4C)c4ccccc43)cc2)cc1,-1.11 (inactive),0.155,25.1 (active),13.2 (active),1.6 (inactive),1.75 (inactive),-0.483,-6.53 (inactive),-2.48 (inactive),-0.954
COc1ccc([Si](C)(C)[C@@H]2[C@@H](CC(=O)N3Cc4ccccc4C[C@H]3CO)O[C@]3(C(=O)N(C)c4c(Br)cc(C)cc43)[C@H]2C)cc1,0.0945 (inactive),0.297,9.71 (active),2.3 (inactive),0.392 (inactive),1.9 (inactive),2.09,0.0136 (inactive),0.0254 (inactive),-0.0526
CC(C)(C)OC(=O)CC[C@@]1(C(=O)NCCN2CCOCC2)N=C(c2ccc(OCCCO)cc2)O[C@@H]1c1ccccc1N=[N+]=[N-],0.0974 (inactive),0.266,31.4 (active),28 (active),3.73 (inactive),5.67 (inactive),-0.249,-2.91 (inactive),0.765 (inactive),-1.73
O=C1c2ccccc2[C@](Cc2ccccc2I)(C(=O)NC2CC2)[C@H](c2ccc(CO)cc2)N1C1CCCCC1,0.0304 (inactive),0.166,22.5 (active),5.2 (inactive),3.82 (inactive),1.36 (inactive),-0.471,0.478 (inactive),1.06 (inactive),2.45
COc1ccc(C#Cc2ccc3c(c2)[C@]2(C(=O)N3)[C@H](c3ccccc3OCCO)N3[C@H](c4ccccc4)[C@H](c4ccccc4)OC(=O)[C@H]3[C@@H]2C(=O)O)cc1,-0.181 (inactive),1.27,0.123 (inactive),0.267 (inactive),-5.14 (inactive),-0.867 (inactive),0.25,0.441 (inactive),-1.36 (inactive),-0.669
CCOC1=C2C(CN(S(=O)(=O)c3ccc(C)cc3)C2c2ccc(C)cc2)C2C(=O)N(c3ccccc3)C(=O)C2C1 (stereo not given),-0.0859 (inactive),0.0839,1.87 (inactive),1.24 (inactive),0.398 (inactive),0.855 (inactive),-0.258,1.12 (inactive),0.103 (inactive),-0.229
C=C(COC)/C(=C/C[C@@H](OC(C)=O)c1ccc(OCCO)cc1)c1cc(C(=O)OC)ccc1OC,0.0977 (inactive),0.139,11.2 (active),1.87 (inactive),0.681 (inactive),0.601 (inactive),-0.0505,-0.0514 (inactive),-0.355 (inactive),-1.57
CC(C)(C)OC(=O)CC[C@]1(C(=O)NCC(O)CO)COC(c2ccc(OCCCO)cc2)=N1 (stereo not given in full),-0.0886 (inactive),0.149,5.77 (inactive),0.645 (inactive),0.639 (inactive),0.619 (inactive),0.0272,-2.16 (inactive),-0.351 (inactive),-0.519
COc1ccc([Si](C)(C)[C@H]2[C@H](CCO)O[C@@]3(C(=O)N(Cc4ccc(N5C(=O)COc6ccccc65)cc4)c4ccccc43)[C@@H]2C)cc1,-0.609 (inactive),-0.0094,5 (inactive),2.39 (inactive),-0.645 (inactive),1.41 (inactive),0.328,-0.916 (inactive),1.3 (inactive),2
CC1CC/C=C\[C@H]2OC34C=CCN(C(C)(C)C)C(=O)[C@H]3N(CCCCCCO)C(=O)[C@@H]4C2C(=O)O1 (stereo not given in full),0.0837 (inactive),-0.0501,0.375 (inactive),0.794 (inactive),0.39 (inactive),0.771 (inactive),-0.0989,0.959 (inactive),-0.0389 (inactive),1.77
C=C(COC)/C(=C/C[C@@H](OC(C)=O)c1ccc(CO)o1)c1cnc2ccccc2c1,0.876 (inactive),0.233,4.44 (inactive),0.759 (inactive),1.56 (inactive),0.307 (inactive),0.0933,0.299 (inactive),-2.98 (inactive),-1.25
C=CC[C@]1(C(=O)NCCCOC)N=C(c2ccc(OCCCO)cc2)O[C@H]1c1ccccc1N=[N+]=[N-],0.239 (inactive),0.479,33.6 (active),32.2 (active),3.35 (inactive),8.48 (active),-0.403,-1.06 (inactive),1.33 (inactive),-0.678
C=CCN1C(=O)[C@@]2(O[C@@H](CCO)[C@H]([Si](C)(C)c3ccc(OC)cc3)[C@H]2C)c2cc(NC(=O)c3ccc(OC)cc3)ccc21,-0.0564 (inactive),-0.147,23.3 (active),6.69 (inactive),0.978 (inactive),1.75 (inactive),0.26,-3.81 (inactive),-0.905 (inactive),-0.695
COc1cc(CO)cc(I)c1O[C@H]1C=C(C(=O)NCCO)C[C@@H](N(CCN2CCOCC2)C(=O)C2CCOC2)[C@@H]1O (stereo not given in full),3.66 (inactive),-0.319,8.79 (active),1.59 (inactive),1.89 (inactive),0.427 (inactive),0.432,-0.568 (inactive),1.29 (inactive),0.233
CCCCC(=C=CC[C@@H](O)c1ccccc1OCCO)CCO,0.086 (inactive),0.0752,9.77 (active),0.899 (inactive),0.631 (inactive),0.576 (inactive),0.289,-0.0172 (inactive),-0.742 (inactive),-1.71
COc1cc2c(cc1OC)CN(C(=O)[C@@H]1[C@H]3C(=O)O[C@H](c4ccccc4)[C@H](c4ccccc4)N3[C@H](c3ccc(O)cc3)[C@@]13C(=O)Nc1ccc(C#CC4(O)CCCCCC4)cc13)CC2,0.384 (inactive),-0.771,0.794 (inactive),0.657 (inactive),0.87 (inactive),0.442 (inactive),0.137,1.65 (inactive),0.744 (inactive),0.479
O=C(NCc1ccccc1)[C@@]1(CCS(=O)(=O)c2ccccc2)N=C(c2ccc(OCCCO)cc2)O[C@H]1c1ccccc1,1.06 (inactive),0.351,26.4 (active),10.4 (active),0.559 (inactive),1.99 (inactive),0.0734,-0.321 (inactive),1.35 (inactive),1.33
C=C(C)C1C(=C)CN([C@H](CO)c2ccccc2)C1=O (stereo not given in full),-1.08 (inactive),-0.285,0.391 (inactive),0.497 (inactive),0.711 (inactive),-0.0396 (inactive),-0.272,1.98 (inactive),0.998 (inactive),-0.846
CN1C(=O)C2C=CC(C(O)c3cc(C(F)(F)F)cc(C(F)(F)F)c3)N(N3CCCCC3)C2C1=O (stereo not given),-0.78 (inactive),0.349,1.2 (inactive),0.968 (inactive),0.859 (inactive),0.999 (inactive),-1.08,0.00363 (inactive),-0.651 (inactive),1.01
[N-]=[N+]=NCc1ccccc1[C@H]1OC(c2ccc(OCCCO)cc2)=N[C@@]1(Cc1ccccc1)C(=O)NCc1ccccc1,0.336 (inactive),0.22,27.6 (active),23.5 (active),1.96 (inactive),1.77 (inactive),-0.669,1.08 (inactive),0.113 (inactive),-0.549
C=C/C=C/[C@H]1C(=C)CN([C@@H](Cc2ccccc2)C(=O)OC)[C@@H]1[C@H](O)Cc1ccccc1,0.297 (inactive),-0.239,1.09 (inactive),0.804 (inactive),-0.207 (inactive),0.257 (inactive),-0.344,-0.66 (inactive),-0.432 (inactive),-0.723
COCCOC(=O)N1C(=O)[C@@]2(c3cc(C#CCCO)ccc31)[C@H](C(=O)N1CCN(c3ncccn3)CC1)[C@H]1C(=O)O[C@H](c3ccccc3)[C@H](c3ccccc3)N1[C@@H]2c1ccccc1OCCO,1.21 (inactive),0.157,2.63 (inactive),1.14 (inactive),0.288 (inactive),0.761 (inactive),0.69,1.45 (inactive),1.29 (inactive),0.437
[N-]=[N+]=NCc1ccccc1C[C@]1(C(=O)O)N=C(c2ccc(OCCCO)cc2)O[C@H]1c1ccccc1N=[N+]=[N-],0.23 (inactive),0.396,36.3 (active),33.8 (active),4.02 (inactive),10 (active),0.468,-2.14 (inactive),0.705 (inactive),-1.92
O=C1NC(=O)C2C1C=CC(C(O)c1cccc3ccccc13)N2Nc1ccccn1 (stereo not given),-0.0275 (inactive),0.137,1.06 (inactive),0.344 (inactive),0.274 (inactive),0.899 (inactive),-0.562,-1.2 (inactive),-2.83 (inactive),-2.36
CN1C2C=C(CCCO)C(C3C(=O)N(C(N)=O)C(=O)C32)C1c1ccc(CN2CCCC2)cc1 (stereo not given),0.0489 (inactive),-0.189,0.114 (inactive),0.229 (inactive),-0.695 (inactive),-0.11 (inactive),-0.0852,-1.52 (inactive),0.171 (inactive),-0.0223
